The text below walks through data of PubChem BioAssay.

Calls of active or inactive are those of the source. Unless noted, how the calls were made is not given here.

Experiment [1] has as its system Wnt5a (protein binding on small-molecule microarray). As to the kind of experiment: Wnt5a binders on small-molecule microarray, primary screen, biophysical, 635/667 nm fluorescence (AID 1142).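 Further: fluorescence read at 667 nm with signal to noise per printed feature.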 The note with it: 635 nm fluorescence, higher = more signal.
Experiment [2] is described as follows: cell viability in Huh7 cells, primary screen, cytotoxicity control for HCV replication inhibitor project, CellTiter-Glo luminescence, basal, 48 h (AID 1143).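 Further: Huh7 hepatoma cells carrying a hepatitis C replication reporter with no stimulus; test concentration not given here.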 The note with it: Huh7 HCV replicon, higher = more signal, called active from +8 up or from −8 down.
Experiment [3] in a line: P. aeruginosa biofilm formation inhibitors, primary screen, PAO1 strain, BacTiter-Glo luminescence, LB-PBS (AID 1144). The note with it: 12 h, higher = more signal.
A short description of experiment [4]: CREB reporter modulators without forskolin, primary screen, cell-based, PC12, CRE-LacZ reporter, unstimulated (AID 1145). The note with it: no forskolin, luminescence, 4.5 h, higher = more signal, called active from +8 up or from −8 down.
The nature of experiment [5]: CREB reporter modulators under forskolin, primary screen, cell-based, PC12, CRE-LacZ reporter, forskolin-stimulated (AID 1146).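 Further: PC12 cells with 6xCRE LacZ reporter stimulated by forskolin 10 µM; beta-galactosidase reporter signal reflecting CREB driven transcription.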 The note with it: luminescence, 4.5 h, higher = more signal, called active from +8 up or from −8 down.
In experiment [6] the target is Streptavidin (Streptomyces avidinii) (UniProt P22629). The experiment can be described thus: streptavidin binders on small-molecule microarray, primary screen, artefact control for SMM compound annotation, biophysical, 635/667 nm fluorescence (AID 1147).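 Further: signal reflects streptavidin binding to arrayed compounds as a control protein.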 To be noted: streptavidin binding, higher = more signal.
Experiment [7] can be described thus: small-molecule binders of probe aInhba, primary screen, biochemical, small-molecule microarray, 635/667 nm fluorescence (AID 1148).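 Further: score merges 667nm spot fluorescence with signal-to-noise for antibody binding to printed compounds.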 The note with it: higher = more signal.
Experiment [8] has as its target Torsin-1A (Homo sapiens) (UniProt O14656). As to the kind of experiment: torsin A binders from cell lysate, primary screen, small-molecule microarray, wild-type, 635/667 nm (AID 1149). The note with it: COS7 hTOR1A-WT lysate, 635 nm fluorescence, higher = more signal.
Experiment [9] has the same target. As to the kind of experiment: small-molecule binders of mutant TOR1A in lysate, primary screen, cell lysate, small-molecule microarray, COS7 lysate, 635/667 nm fluorescence (AID 1150).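 Further: score pools 667 nm emission and signal to noise measuring lysate protein binding.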 To be noted: COS7 hTOR1A mutant lysate, 635 nm fluorescence, higher = more signal.
Experiment [10] relates to Sonic hedgehog protein (Shh). As to the kind of experiment: small-molecule binders of Shh protein, primary screen, biochemical, small-molecule microarray, 635/667 nm fluorescence (AID 1151).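 Further: Shh protein binding to compounds spotted on small-molecule microarray slides; score combines spot fluorescence intensity with signal-to-noise across triplicate slides.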 The note with it: small-molecule microarray binding, 635 nm fluorescence; higher = more signal.
Experiment [11] can be described thus: E. coli DRC41 culture turbidity changes, primary screen, E. coli filamentation inducer project, strain DRC41, OD650, 48 h (AID 1152).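 Further: E. coli MC1000 strain DRC41 lacking acrAB efflux pump and sulA.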 The note with it: E. coli DRC41 (acrAB sulA), higher = more signal, called active from +8 up or from −8 down.
A short description of experiment [12]: small-molecule binders of probe aLefty1, primary screen, biochemical, small-molecule microarray, 635/667 nm fluorescence (AID 1153).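 Further: score merges spot fluorescence with signal-to-noise ratio from the scanned slide images.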 The note with it: higher = more signal.
The nature of experiment [13]: PSAC antagonists in infected red cells, primary screen, cell-based, P. falciparum Indochina, OD700, 1 h (AID 1154). The note with it: P. falciparum Indochina infected RBC osmotic lysis, higher = more signal, called active from +8 up or from −8 down.
Experiment [14] can be described thus: PSAC antagonists in infected red cells, primary screen, cell-based, P. falciparum Indochina, OD700, 2 h (AID 1155).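 Further: lysis reports solute entry through the parasite surface anion channel PSAC; channel blockers reduce lysis of infected cells.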 To be noted: P. falciparum Indochina infected erythrocytes, osmotic lysis OD700; higher = more signal, called active from +8 up or from −8 down.
Experiment [15] is described as follows: osmotic lysis modulators in infected erythrocytes, primary screen, PSAC antagonist project, cell-based, P. falciparum Indochina, OD700, 3 h (AID 1156). To be noted: higher = more signal, called active from +8 up or from −8 down.
The nature of experiment [16]: PSAC antagonists in infected red cells, primary screen, cell-based, P. falciparum Indochina, OD700, 18 h (AID 1157). To be noted: P. falciparum Indochina infected erythrocytes, osmotic lysis OD700, 18 h; higher = more signal, called active from +8 up or from −8 down.
The nature of experiment [17]: modulators of S6 phosphorylation in cells, primary screen, cell-based, A549, cytoblot, luminescence, serum-stimulated (AID 1158).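 Further: serum-stimulated A549 lung adenocarcinoma cells; signal is phosphorylated S6 detected by cytoblot immunostaining with HRP secondary.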 The note with it: A549 phospho-S6 cytoblot, 5 h, higher = more signal.
In experiment [18] the target is NADPH oxidase 2 (Homo sapiens) (UniProt P04839). The experiment can be described thus: NOX2-dependent H2O2 signal modulators, primary screen, NOX inhibitor project, cell-based, HEK293-NOX2, PMA-stimulated, Amplex Red fluorescence (AID 1159). Further: test concentration not given here. The note with it: 45 min, higher = more signal, called active from +8 up or from −8 down.
Experiment [19] deals with NADPH oxidase 4 (Homo sapiens) (UniProt Q9NPH5). As to the kind of experiment: NOX4-dependent H2O2 signal modulators, primary screen, NOX inhibitor project, cell-based, HEK293-NOX4, tetracycline-induced, Amplex Red fluorescence (AID 1160). The note with it: 45 min, higher = more signal, called active from +8 up or from −8 down.
The target in experiment [20] is NADPH oxidase 5 (Homo sapiens) (UniProt Q96PH1). The experiment can be described thus: NOX5-dependent H2O2 signal modulators, primary screen, NOX inhibitor project, cell-based, HEK293-NOX5, Amplex Red fluorescence (AID 1161). To be noted: HEK293-NOX5, ionomycin, 45 min, higher = more signal.
Sequence of NADPH oxidase 5 (Homo sapiens) (Q96PH1 whole entry, looked up): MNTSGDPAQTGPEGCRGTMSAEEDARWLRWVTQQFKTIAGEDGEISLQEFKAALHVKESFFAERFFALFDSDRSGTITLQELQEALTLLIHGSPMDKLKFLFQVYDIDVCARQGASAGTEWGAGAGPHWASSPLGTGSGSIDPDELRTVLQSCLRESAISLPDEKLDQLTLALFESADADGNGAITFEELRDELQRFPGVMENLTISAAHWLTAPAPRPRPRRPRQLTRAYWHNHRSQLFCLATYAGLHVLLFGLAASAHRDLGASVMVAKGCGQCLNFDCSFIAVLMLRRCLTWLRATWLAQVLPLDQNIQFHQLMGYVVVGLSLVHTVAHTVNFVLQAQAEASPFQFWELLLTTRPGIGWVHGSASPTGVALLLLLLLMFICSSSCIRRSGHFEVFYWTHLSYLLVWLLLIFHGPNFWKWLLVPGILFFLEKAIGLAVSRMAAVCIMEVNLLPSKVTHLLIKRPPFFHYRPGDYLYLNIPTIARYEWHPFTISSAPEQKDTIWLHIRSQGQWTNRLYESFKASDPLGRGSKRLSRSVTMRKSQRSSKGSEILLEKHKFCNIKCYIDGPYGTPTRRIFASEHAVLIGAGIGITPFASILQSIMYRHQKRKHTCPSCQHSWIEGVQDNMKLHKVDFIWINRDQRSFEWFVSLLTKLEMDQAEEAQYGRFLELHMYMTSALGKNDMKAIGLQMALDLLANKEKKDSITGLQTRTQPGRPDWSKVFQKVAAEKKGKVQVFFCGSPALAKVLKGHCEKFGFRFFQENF

Sequence of Torsin-1A (Homo sapiens) (O14656 whole entry, looked up): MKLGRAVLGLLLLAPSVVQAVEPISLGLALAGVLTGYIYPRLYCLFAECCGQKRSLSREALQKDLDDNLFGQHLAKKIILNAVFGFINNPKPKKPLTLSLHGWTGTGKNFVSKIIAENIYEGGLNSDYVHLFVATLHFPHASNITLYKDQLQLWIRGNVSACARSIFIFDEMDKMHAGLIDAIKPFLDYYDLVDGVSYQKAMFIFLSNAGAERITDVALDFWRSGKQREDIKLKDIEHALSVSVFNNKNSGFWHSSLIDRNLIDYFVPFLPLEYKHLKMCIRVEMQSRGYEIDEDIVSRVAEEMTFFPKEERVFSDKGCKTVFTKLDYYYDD
Sequence of NADPH oxidase 2 (Homo sapiens) (P04839 whole entry, looked up): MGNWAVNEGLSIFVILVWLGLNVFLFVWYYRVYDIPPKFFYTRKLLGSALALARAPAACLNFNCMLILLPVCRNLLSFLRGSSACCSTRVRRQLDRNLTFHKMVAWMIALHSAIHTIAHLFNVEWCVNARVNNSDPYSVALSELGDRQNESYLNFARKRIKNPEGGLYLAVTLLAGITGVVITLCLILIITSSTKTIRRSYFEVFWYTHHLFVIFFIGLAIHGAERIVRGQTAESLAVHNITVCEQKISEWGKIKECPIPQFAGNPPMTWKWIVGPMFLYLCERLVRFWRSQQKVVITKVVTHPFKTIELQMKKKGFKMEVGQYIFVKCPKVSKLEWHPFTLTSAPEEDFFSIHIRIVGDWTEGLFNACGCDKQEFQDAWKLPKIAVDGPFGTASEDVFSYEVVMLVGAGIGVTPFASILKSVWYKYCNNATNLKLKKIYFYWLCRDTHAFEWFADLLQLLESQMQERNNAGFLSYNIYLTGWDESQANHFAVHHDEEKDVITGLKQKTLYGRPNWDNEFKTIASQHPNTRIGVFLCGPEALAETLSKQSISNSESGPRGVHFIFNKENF
Sequence of NADPH oxidase 4 (Homo sapiens) (Q9NPH5 whole entry, looked up): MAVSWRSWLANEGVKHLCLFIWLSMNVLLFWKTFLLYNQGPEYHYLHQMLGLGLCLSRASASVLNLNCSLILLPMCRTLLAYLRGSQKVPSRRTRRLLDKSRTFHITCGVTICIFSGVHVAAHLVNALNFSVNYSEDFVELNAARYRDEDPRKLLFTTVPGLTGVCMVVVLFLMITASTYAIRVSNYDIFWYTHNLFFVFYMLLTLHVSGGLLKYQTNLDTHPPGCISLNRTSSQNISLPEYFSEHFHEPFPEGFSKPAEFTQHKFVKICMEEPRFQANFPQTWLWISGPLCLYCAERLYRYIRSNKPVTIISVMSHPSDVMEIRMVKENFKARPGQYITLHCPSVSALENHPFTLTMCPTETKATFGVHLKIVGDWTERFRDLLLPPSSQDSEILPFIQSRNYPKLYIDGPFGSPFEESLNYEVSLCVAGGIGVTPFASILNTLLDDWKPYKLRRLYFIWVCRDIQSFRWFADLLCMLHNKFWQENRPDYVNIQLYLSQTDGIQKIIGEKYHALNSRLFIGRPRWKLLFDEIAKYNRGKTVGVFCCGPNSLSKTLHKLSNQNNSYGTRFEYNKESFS
Sequence of Streptavidin (Streptomyces avidinii) (P22629 whole entry, looked up): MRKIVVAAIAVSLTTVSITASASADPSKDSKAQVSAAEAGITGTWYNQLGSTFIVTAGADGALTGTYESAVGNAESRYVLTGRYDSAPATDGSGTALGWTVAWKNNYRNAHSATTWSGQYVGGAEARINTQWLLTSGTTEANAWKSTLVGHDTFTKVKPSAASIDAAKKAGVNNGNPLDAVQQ

As for `COC(=O)C(CC#Cc1ccc2c(c1)[C@]1(C(=O)N2)[C@H](C(=O)N2CCN(c3ncccn3)CC2)[C@H]2C(=O)O[C@H](c3ccccc3)[C@H](c3ccccc3)N2[C@@H]1c1ccc(OCCO)cc1)C(=O)OC`, the composite z-score in [1] was 0.545; in experiment [6] it was 0.736; in experiment [7], 0.109; with Torsin-1A (Homo sapiens) [8], 0.393; with Torsin-1A (Homo sapiens) [9], 0.798; in experiment [10], 2.23. In addition, the composite z-score in experiment [12] worked out at 0.2. The z-score in experiment [2] was -1.02 (inactive); in [3], -0.99 (inactive); in experiment [4] it was -0.671 (inactive); in experiment [5], -0.772 (inactive); in experiment [11] it was 0.454 (inactive); in [13] it was 11 (active). In addition, the z-score in [14] was 2.86 (inactive); in [15], 1.03 (inactive); in experiment [16] it was 1.4 (inactive); in [17], 0.311; in [18], 1.36 (inactive); in experiment [19] it was 0.504 (inactive). The compound further gave a z-score in experiment [20] of 1.53.
On to `O=C1NC(=O)C2C1C=CC(C(O)c1ccco1)N2Nc1ccccn1` (stereo not given), for which the composite z-score is 0.0477 in experiment [1]; -0.124 in [6]; -0.221 in experiment [7]; 0.322 with Torsin-1A (Homo sapiens) [8]; 0.316 in the experiment with Torsin-1A (Homo sapiens) [9]; 0.366 in experiment [10]. For the same compound, in experiment [12], the composite z-score is -0.145. In addition, the z-score in [2] is 0.829 (inactive); in experiment [3], 0.0748 (inactive); in [4] it was -0.522 (inactive); in [5], 0.413 (inactive); in experiment [11] it was -1.23 (inactive); in [13], -0.379 (inactive). The z-score is 0.74 (inactive) in experiment [14]; -0.314 (inactive) in experiment [15]; 0.581 (inactive) in experiment [16]; -1.19 in experiment [17]; -1.35 (inactive) in experiment [18]; -2.89 (inactive) in experiment [19]. The z-score in experiment [20] was -1.78.
As to `COc1cc(OC)c(C(O)C2C=CC3C(=O)N(C)C(=O)C3N2NC(=O)OC(C)(C)C)cc1Br` (stereo not given), the composite z-score worked out at 0.326 in experiment [1]; 1.25 in experiment [6]; 0.194 in experiment [7]; 0.443 in the experiment with Torsin-1A (Homo sapiens) [8]; 0.315 with Torsin-1A (Homo sapiens) [9]; 0.568 in [10]. In [12], this compound yielded a composite z-score of 0.524. In addition, the z-score in experiment [2] is 0.558 (inactive); in experiment [3], -0.224 (inactive); in experiment [4], 1.2 (inactive); in experiment [5] it was 0.922 (inactive); in experiment [11] it was -0.36 (inactive); in experiment [13] it was 1.24 (inactive). The z-score is 1.18 (inactive) in experiment [14]; -0.285 (inactive) in experiment [15]; 1.07 (inactive) in [16]; -0.92 in experiment [17]; 0.224 (inactive) in experiment [18]; -3.59 (inactive) in [19]. Also, in experiment [20], the z-score was determined as 0.576.
With `COCCCNC(=O)[C@@]1(Cc2ccccc2N=[N+]=[N-])COC(c2ccc(OCCCO)cc2)=N1`, the composite z-score was 0.926 in experiment [1]; 1.63 in experiment [6]; 0.0184 in experiment [7]; 0.308 in the experiment with Torsin-1A (Homo sapiens) [8]; 0.614 in the experiment with Torsin-1A (Homo sapiens) [9]; -0.676 in experiment [10]. Besides, in [12], the composite z-score was 0.35. For the same compound, the z-score in experiment [2] was -1.63 (inactive); in experiment [3] it was 0.53 (inactive); in experiment [4] it was -0.641 (inactive); in experiment [5] it was -0.849 (inactive); in experiment [11], 1.21 (inactive); in experiment [13], 27.4 (active). Moreover, the z-score in experiment [14] is 16.4 (active); in experiment [15], 2.03 (inactive); in [16] it was 2.36 (inactive); in experiment [17] it was -0.44; in [18] it was -1.62 (inactive); in experiment [19], 0.528 (inactive). For the same compound, the z-score in [20] is -0.146.
